From PubChem BioAssay AID2728 (Broad Institute, 2010)
The list shows a part of the results. Inconclusive results are not listed. The source made the active and inactive calls.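 The calls were made as follows: active = every replicate shows growth inhibition above 50%; inconclusive = at least half but not all replicates above 50% inhibition; inactive = under half of replicates above 50% inhibition.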

Assay: growth inhibition of V. harveyi BB721, confirmation, cytotoxicity control for AI-2 quorum sensing inhibitors, strain BB721, absorbance OD600 (AID 2728)
Conditions: Vibrio harveyi BB721 growth, 9 h, at 7.5 µM, hits give high values

SMILES | growth inhibition
CC(=O)c1cccc(OCc2cc(C(=O)NC(C)Cc3cccnc3)no2)c1 (stereo unspecified) | 8.38% (inactive)
COC(=O)c1ccc(SCc2ccccc2)nc1 | -21% (inactive)
O=C(COc1ncnc2ccccc12)NC(=O)NCc1ccccc1 | 27.2% (inactive)
Cc1ccccc1NC(=O)CCOc1ccccc1 | -7.16% (inactive)
Cc1cc(C(=O)OCC(=O)Nc2ccc(F)c(F)c2)c(C)o1 | -6.2% (inactive)
Cc1ccc(NS(=O)(=O)c2ccc3c(c2)NC(=O)CO3)cc1 | 18.2% (inactive)
O=C(Nc1ccc(F)c(Cl)c1)C1CCN(S(=O)(=O)c2cccnc2)CC1 | 14.5% (inactive)
O=C(Cn1cnc2ccccc2c1=O)Nc1cccc(S(=O)(=O)N2CCCCC2)c1 | 14% (inactive)
CC(C)(C)c1ccc(OC2=CS(=O)(=O)c3ccccc32)cc1 | 26.8% (inactive)
Cc1ccc(Cc2nc(-c3cccc(C)c3)no2)cc1 | 19.7% (inactive)
O=C(CCC(=O)c1cccs1)Nc1nc2ccccc2s1 | -0.412% (inactive)
O=C1COc2ccc(S(=O)(=O)Nc3ccc(OC(F)(F)F)cc3)cc2N1 | 55% (inactive)
O=C(COC(=O)C1CCCCC1)Nc1ccc([N+](=O)[O-])cc1 | -40.8% (inactive)
CN(Cc1cnccn1)C(=O)c1cc(COc2cccc(C(F)(F)F)c2)on1 | 18.2% (inactive)
Cc1cccc(CSc2ccc(-c3cccs3)nn2)c1 | -12.7% (inactive)
O=C(c1cc(-c2cccc(O)c2)on1)N1CCc2ccccc2C1 | 2.13% (inactive)

SMILES | growth inhibition
O=C(/C=C/c1ccc2c(c1)OCO2)NCc1ccc(F)cc1 | 16.5% (inactive)
Cc1ccc(Oc2cnn(-c3ccccc3)c(=O)c2Br)cc1 | 4.98% (inactive)
COc1ccc(/C(N)=N/OC(=O)Cc2ccccc2)cc1 | -4.72% (inactive)
S=C(NCc1ccc(Cl)cc1)NC1CCCCC1 | 12.8% (inactive)
N/C(=N\OC(=O)CCc1ccccc1)c1cccnc1 | 0.547% (inactive)
COC(=O)C1CCN(C(=O)c2ccc3oc(Cc4ccc(Cl)cc4)nc3c2)CC1 | 19.1% (inactive)
Cc1nn(CC(=O)Nc2ccc(F)cc2)c(=O)c2ccccc12 | 0.351% (inactive)
Cc1ccc(NC(=O)C2CC2c2ccccc2)cc1 (stereo unspecified) | 7.3% (inactive)
Cc1cc(CN(C)C(=O)c2cc(COc3ccc(C)c(C)c3)on2)n[nH]1 | 28.4% (inactive)
Cc1ccsc1C(=O)OCC(=O)c1cc2ccccc2o1 | 4.04% (inactive)
CCOC(=O)c1nn(-c2cccc(C)c2)cc1C(=O)c1ccccc1 | -7.63% (inactive)
COc1cccc(NC(=O)NCc2ccc(F)cc2)c1 | -16.1% (inactive)
O=C(/C=C/c1ccc2c(c1)OCCO2)c1ccc(O)cc1 | -21.7% (inactive)
CC(CNc1ccc([N+](=O)[O-])cc1)NC(=O)c1ccccc1Br (stereo unspecified) | -16.1% (inactive)
CCOc1ccc(/C=N/NC(N)=S)cc1 | 18% (inactive)
